Bioassay records from PubChem.
Only some compounds are listed: those with a hit (about 10% of all), similar ones and a draw of the others.
KB-3-1 tox: KB-3-1 parental cell cytotoxicity; KB-3-1 viability, CellTiter-Glo ATP luminescence, 72 h; Potency, µM (highest dose often 46.1 µM), usual class: cytotoxic; actives 1.4% (n = 400,000); further: nearly all actives have a fitted effect of over 60% in size
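Multi-concentration cytotoxicity screen in KB-3-1 cells grown in DMEM lacking phenol red with 10% FBS. After 72 h at 37 °C with compound, ATP-dependent luminescence was recorded.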
RORgamma inh: ROR gamma (mouse) transcription inhibition; P51450; Potency, µM (highest dose often 53.6 µM), actives largely listed as inhibitors; Drosophila S2 Gal4-RORgamma UAS-luciferase reporter, 20 h; actives 5.4% (n = 310,000); further: nearly all actives have a fitted effect of over 60% in size
Target sequence (P51450 whole entry, looked up, the tested form may be a part): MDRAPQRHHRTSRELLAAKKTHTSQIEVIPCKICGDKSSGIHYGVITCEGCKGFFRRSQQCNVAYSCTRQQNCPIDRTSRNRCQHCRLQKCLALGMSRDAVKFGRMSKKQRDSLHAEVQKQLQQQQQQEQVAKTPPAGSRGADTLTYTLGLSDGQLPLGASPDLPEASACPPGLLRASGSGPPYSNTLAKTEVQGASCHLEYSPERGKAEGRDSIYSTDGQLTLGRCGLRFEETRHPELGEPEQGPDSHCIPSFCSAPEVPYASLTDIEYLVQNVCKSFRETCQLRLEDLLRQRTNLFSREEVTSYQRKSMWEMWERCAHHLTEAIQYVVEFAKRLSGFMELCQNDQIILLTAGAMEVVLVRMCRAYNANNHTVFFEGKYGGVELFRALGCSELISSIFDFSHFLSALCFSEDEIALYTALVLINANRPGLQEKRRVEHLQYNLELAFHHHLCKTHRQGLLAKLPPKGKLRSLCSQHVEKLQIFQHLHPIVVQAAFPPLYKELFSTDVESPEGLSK
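In this cell-based reporter format, copper sulfate (700 uM final) drives Gal4–ROR gamma fusion expression from a metallothionein promoter in Drosophila Schneider cells; compounds preincubated 1 hr, reporter read after 20 hr at ambient temperature.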
MCF10A rerep: induces DNA re-replication in MCF 10a normal breast cells. MCF 10A DNA re-replication, Hoechst nuclear intensity, 48 h. Potency, µM (doses to about 46.1 µM), most hits filed as activators. actives 2.9% (n = 350,000); further: nearly all actives have a fitted effect of over 50% in size
SW480 rereplic: inducers of DNA re-replication in SW480 colon cancer cells. SW480 DNA re-replication, Hoechst DNA content imaging, 48 h. Potency, µM (series often up to 46.1 µM), usual class: activators. actives 1.8% (n = 340,000). AID 624297; further: nearly all actives have a fitted effect of over 55% in size
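Hoechst fluorescence of nuclei (405 nm excitation, 500-530 nm emission) measured by plate-scanning imager after 48 hr compound exposure at 37 C; re-replication scored as increased number of nuclei with elevated intensity.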
VP16 counter: counter-screen for ROR gamma inhibitors: Gal4-VP16 reporter; Drosophila S2 Gal4-VP16 UAS-luciferase, luminescence, 20 h; Potency, µM (highest dose often 53.6 µM), actives largely listed as inhibitors; actives 3.5% (n = 310,000); AID 2546;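 further: Gal4-VP16 expression switched on by copper sulfate through the metallothionein promoter; nearly all actives have a fitted effect of over 50% in size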
KB-V1 MDR tox: kills drug-selected multidrug resistant KB-V1 cells; Potency, µM (titrated, usually from 46.1 µM), most hits filed as cytotoxic; AID 1347076; KB-V1 MDR cells viability, CellTiter-Glo, 72 h; actives 3.4% (n = 400,000); further: nearly all actives have a fitted effect of over 60% in size
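Readout: CellTiter-Glo luminescence, 10 min after addition. Cells: KB-V1 MDR subline, 72 h at 37 degrees C with compound. Analysis: corrected, normalized data fitted to concentration-effect curves.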
Each line names hits and unclear results; the compound was inactive in the other large screens; ! = not active in a repeat. The call rests on the fitted dose curve; in most records, active means well fitted curve in the direction sought with a large enough effect; inconclusive means small, poorly fitted or top-dose-only effect, or another doubt; inactive means no such curve, though single readings can be large; an effect the other way counts as inactive or inconclusive.

C=CCN1C(=O)NC(c2ccc(OC)cc2)(C(F)(F)F)S/C1=C(\C#N)c1nnc(N2CCOCC2)n1-c1ccccc1 (stereo unspecified)	RORgamma inh 4.47µM, MCF10A rerep inconclusive, VP16 counter 12.6µM
CC(=O)N1CC(=O)N=C1SCC(=O)Nc1nc(-c2ccccc2)c(-c2ccccc2)s1	RORgamma inh 7.08µM, MCF10A rerep 20.6µM, VP16 counter 7.94µM
Cn1nnnc1SC1CC(=O)N(c2ccccc2)C1=O (stereo unspecified)	RORgamma inh 7.9µM, MCF10A rerep inconclusive, SW480 rereplic inconclusive, VP16 counter inconclusive
CCc1ccc(-c2nc(NC(=S)NC(=O)c3cccs3)sc2C)cc1	RORgamma inh inconclusive, VP16 counter 3.2µM
Cc1cc(F)cc(-c2cc(C(=O)NCc3ccccn3)[nH]n2)c1	none (no result: RORgamma inh, MCF10A rerep, SW480 rereplic, VP16 counter)
COc1cc(/C=C2\SC(=Nc3ccccc3)N(CCc3c[nH]c4ccccc34)C2=O)ccc1OC(C)C(=O)O (stereo unspecified)	MCF10A rerep inconclusive, VP16 counter inconclusive
COc1ccc(/C=C/C(=O)NC(=S)Nc2ccccc2)cc1OC	RORgamma inh 10µM, SW480 rereplic 18µM, VP16 counter inconclusive
NC(=O)c1sc2nc3c(c(-c4ccco4)c2c1N)CCCC3	KB-V1 MDR tox inconclusive
Cc1cccc2cc(C#N)c(SCCN3CCCCC3)nc12	MCF10A rerep inconclusive, SW480 rereplic 8.2µM, KB-V1 MDR tox inconclusive (no result: RORgamma inh, VP16 counter)
COCCN(C(=O)C1CC(=O)N(Cc2ccccc2)C1)c1nc(-c2ccc([N+](=O)[O-])cc2)cs1 (stereo unspecified)	KB-3-1 tox inconclusive (no result: RORgamma inh, VP16 counter)
CCn1c(=O)c(C(=O)NCc2ccccc2Cl)c(O)c2ccccc21	KB-3-1 tox inconclusive, RORgamma inh inconclusive, MCF10A rerep inconclusive, VP16 counter 20µM, KB-V1 MDR tox inconclusive
COc1ccc2c(c1)C(=O)[C@@H](O)[C@H](c1ccc(OC)c(Br)c1)O2	KB-3-1 tox inconclusive, RORgamma inh inconclusive, MCF10A rerep inconclusive, SW480 rereplic 12µM
COC(=O)c1ccc2c(c1)N(CC(=O)Nc1cccc(Cl)c1C)C(=O)c1ccccc1S2	KB-V1 MDR tox inconclusive (no result: RORgamma inh, MCF10A rerep, SW480 rereplic, VP16 counter)
CCCCNC(=O)CN1C(=O)c2c(c3ccccc3n2C)C1c1ccc(OC)cc1 (stereo unspecified)	none (no result: RORgamma inh, MCF10A rerep, SW480 rereplic, VP16 counter)
Cn1c(SCC(=O)NC2CC2)nnc1-c1cccs1	RORgamma inh inconclusive, VP16 counter 18µM
Cc1cccc(C(=O)Nc2sc3c(c2C#N)CCCCC3)c1	RORgamma inh 7.9µM, VP16 counter inconclusive
COc1cccc(CNC(=O)CN2C(=O)CCn3nc(-c4cn(C)c5ccccc45)cc32)c1OC	none (no result: RORgamma inh, MCF10A rerep, SW480 rereplic, VP16 counter)
O=Cc1cn(CC(=O)Nc2ccc3c(c2)OCO3)c2ccccc12	RORgamma inh inconclusive, KB-V1 MDR tox inconclusive
Cc1ccc(C)c(NS(=O)(=O)c2cc3c(cc2C)n(C)c(=O)c(=O)n3C)c1	none (no result: RORgamma inh, MCF10A rerep, SW480 rereplic, VP16 counter)
COc1ccc(NC2=NCC(Cc3ccc(Br)cc3)S2)cc1 (stereo unspecified)	KB-3-1 tox 23µM, RORgamma inh inconclusive, MCF10A rerep inconclusive, SW480 rereplic inconclusive, VP16 counter 3.5µM
COC(=O)C1=C(N)Oc2cc(N(C)C)ccc2C1c1ccccc1OC (stereo unspecified)	MCF10A rerep 9.2µM, SW480 rereplic 12µM, KB-V1 MDR tox inconclusive
CCOc1ccc(CCNC(=O)C2CCN(Cc3nc(-c4ccccc4C)oc3C)CC2)cc1OCC	none (no result: RORgamma inh, MCF10A rerep, SW480 rereplic, VP16 counter)
CC1(C)CC2(CC(c3ccccc3)Oc3cc(O)ccc32)NC(=O)N1 (stereo unspecified)	none (no result: KB-3-1 tox, MCF10A rerep, SW480 rereplic, KB-V1 MDR tox)
CC1=CC(=O)C(Sc2ccc(C)cc2)=CC1=O	KB-3-1 tox inconclusive (no result: RORgamma inh, MCF10A rerep, SW480 rereplic, VP16 counter)
COc1ccccc1N1CCN(CCCNC(=O)c2cnn(-c3cccc(Cl)c3)c2C2CCN(C(=O)OC(C)(C)C)CC2)CC1	KB-V1 MDR tox inconclusive (no result: RORgamma inh, MCF10A rerep, SW480 rereplic, VP16 counter)
O=C(Nc1cc(F)ccc1F)C1CCN(C(=O)c2cnn(-c3ccccc3)c2-n2cccc2)CC1	KB-V1 MDR tox inconclusive (no result: RORgamma inh, MCF10A rerep, SW480 rereplic, VP16 counter)
CCN(CC)c1ccc(/C=N/NC(=O)c2c(Cl)cnn2C)c(O)c1	MCF10A rerep 12µM, SW480 rereplic inconclusive, KB-V1 MDR tox inconclusive
CC(C)Oc1ccc(CNC(=O)c2ccc3c(c2)nc2n3CCCCC2)cc1	none (no result: RORgamma inh, MCF10A rerep, SW480 rereplic, VP16 counter)
CCCn1nnc(NC(=O)c2ccc(-c3cccc(Cl)c3)o2)n1	MCF10A rerep inconclusive
CC(C)C1S/C(=N/N=C/c2cccs2)NC1=O (stereo unspecified)	RORgamma inh 0.32µM, VP16 counter 0.89µM
O=C(Nc1cccc(C(F)(F)F)c1)c1sc(Cl)nc1C(F)(F)F	MCF10A rerep 21µM
CCOC(=O)[C@]12CCCC=C1N(CCC1=CCCCC1)C(=O)[C@H](CC(=O)NCC1CCCCC1)C2	KB-3-1 tox 16µM, KB-V1 MDR tox 15µM (no result: RORgamma inh, MCF10A rerep, SW480 rereplic, VP16 counter)
Cc1ccc(OCC(O)CN2CCN(c3ccc(C)cc3)CC2)cc1 (stereo unspecified)	RORgamma inh inconclusive, MCF10A rerep 0.82µM
C=CCNC(=O)c1ccc(-n2cccc2)cc1	none
Cn1c(CCNC(=O)c2ccccc2)nc2cc(NC(=O)c3ccco3)ccc21	KB-3-1 tox inconclusive, RORgamma inh inconclusive, KB-V1 MDR tox 16.4µM
CCCCC1=NN2C(=N)CC(=O)N=C2S1	RORgamma inh 10µM
Cc1nc(-c2cccc(F)c2)sc1CCNC(=O)C(=O)Nc1ccc2c(c1)OCO2	none (no result: RORgamma inh, MCF10A rerep, SW480 rereplic, VP16 counter)
CCCOC(=S)Nc1ccccc1	RORgamma inh 11µM, KB-V1 MDR tox inconclusive
COc1ccc(C(C)=NNc2ccc([N+](=O)[O-])cc2S(=O)(=O)Nc2ccccc2C(=O)O)c(OC)c1	MCF10A rerep 9.2µM, SW480 rereplic inconclusive (no result: RORgamma inh, VP16 counter)
O=C(c1cccc(COCC(F)(F)C(F)F)c1)N1CCN(c2ccccc2)CC1	RORgamma inh inconclusive, KB-V1 MDR tox 14.6µM
O=C(CN1CCSc2ccccc21)NCc1ccccc1F	none (no result: RORgamma inh, MCF10A rerep, SW480 rereplic, VP16 counter)
COCCNC(=S)N/N=C/c1ccc([N+](=O)[O-])cc1	RORgamma inh inconclusive, VP16 counter inconclusive
Cc1cccc(C(=O)NNC(=O)Nc2ccccc2)c1	none
C/C(=N\NC(=O)c1c[nH]c2ccccc12)c1ccc(C)s1	none
CC1=NN(C(N)=S)C(=O)C1N=Nc1cccc(Cl)c1C (stereo unspecified)	RORgamma inh 0.35µM, VP16 counter 1µM
CCN(CC)c1ccc(C=Nc2cccc(S(=O)(=O)N3CCOCC3)c2)c(O)c1	KB-V1 MDR tox inconclusive (no result: RORgamma inh, VP16 counter)
CC(C)CC(=O)NC(NC(=S)Nc1sc2c(c1C#N)CCCC2)C(Cl)(Cl)Cl (stereo unspecified)	KB-3-1 tox inconclusive, RORgamma inh 10µM, MCF10A rerep 16µM, VP16 counter inconclusive
O[C@@H](c1cc(C(F)(F)F)nc2c(C(F)(F)F)cccc12)[C@H]1CCCCN1	KB-3-1 tox 18µM!, MCF10A rerep inconclusive, SW480 rereplic inconclusive, KB-V1 MDR tox inconclusive
COc1ccccc1C(=O)Nc1ccc2c(c1)CCCN2C(=O)c1ccccc1	KB-3-1 tox 18µM, KB-V1 MDR tox inconclusive
